Assay [1] is described as follows: Tanguay_ZF_120hpf_YSE_legacy: (Legacy) Oregon State University Tanguay Lab 120 Hour Post-fertilization zebrafish Assay for Yolk Sac Edema (AID 2283634).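 As to AC50: actives raise the incidence of yolk sac edema above the DMSO baseline.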 In a few lines: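 Dechorionate (pronase, 4 hpf) → place one 6 hpf embryo per well → static compound exposure, sealed and foil-covered, 28C, to 120 hpf → record yolk sac edema as present or absent. Final DMSO 0.64%.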

Assay [2] in a line: Tanguay_ZF_120hpf_AXIS_legacy: (Legacy) Oregon State University Tanguay Lab 120 Hour Post-fertilization zebrafish Assay for Body Axis Malformation (AID 2283635). The method, boiled down: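 Chorion is removed with pronase at 4 hpf, then single 6 hpf embryos are dosed (final DMSO 0.64%) and held statically at 28C in sealed, foil-covered plates. At 120 hpf body axis malformation is recorded as present or absent.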

Assay [3] in a line: Tanguay_ZF_120hpf_SNOU_legacy: (Legacy) Oregon State University Tanguay Lab 120 Hour Post-fertilization zebrafish Assay for Snout Malformation (AID 2283637). The method, boiled down: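 Binary brightfield scoring of snout malformation at 120 hpf. Dechorionated 5D wild-type embryos, one per well, static exposure from 6 hpf at 28C, sealed and dark; final DMSO 0.64% (vol/vol), DMSO as baseline; 5uM trimethyltin chloride positive control.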

Assay [4] is described as follows: Tanguay_ZF_120hpf_JAW_legacy: (Legacy) Oregon State University Tanguay Lab 120 Hour Post-fertilization zebrafish Assay for Jaw Malformation (AID 2283638).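 As to AC50: active means more embryos with jaw malformation than DMSO controls.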 The method, boiled down:
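Steps: dechorionate 4 hpf embryos (pronase); plate 1/well at 6 hpf; add test chemical, 0.64% DMSO final; seal, cover, hold at 28C statically to 120 hpf; score jaw defect presence/absence microscopically. Dead embryos not scored.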

Assay [5] can be described thus: Tanguay_ZF_120hpf_OTIC_legacy: (Legacy) Oregon State University Tanguay Lab 120 Hour Post-fertilization zebrafish Assay for Otic Vesicle Malformation (AID 2283639). In a few lines:
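Wild-type zebrafish larvae, whole-embryo exposure from early stage to 120 hpf at 28C. Binary brightfield scoring of otic vesicle morphology, fitted in the positive direction against the DMSO baseline.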

A short description of assay [6]: Tanguay_ZF_120hpf_PE_legacy: (Legacy) Oregon State University Tanguay Lab 120 Hour Post-fertilization zebrafish Assay for Pericardial Edema (AID 2283640).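 As to AC50: potency for increased incidence of pericardial edema versus DMSO baseline.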 In a few lines: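 Embryos from wild-type 5D adults were staged, then dosed in 0.64% DMSO. They were kept sealed in the dark at 28C until 120 hpf. Pericardial edema was then recorded as present or absent.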
Assay [7] in a line: Tanguay_ZF_120hpf_BRAI_legacy: (Legacy) Oregon State University Tanguay Lab 120 Hour Post-fertilization zebrafish Assay for Brain Malformation (AID 2283641). The method, boiled down: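 Wild-type 5D larvae, static waterborne exposure to 120 hpf, 28C, 0.64% v/v DMSO. Brightfield scoring of brain defects, binary; dead embryos excluded. Positive ctrl 5uM trimethyltin chloride.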

A short description of assay [8]: Tanguay_ZF_120hpf_SOMI_legacy: (Legacy) Oregon State University Tanguay Lab 120 Hour Post-fertilization zebrafish Assay for Somite Malformation (AID 2283647). The method, boiled down: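 Read-out: presence or absence of somite malformation in 120 hpf larvae, gain-of-signal relative to DMSO baseline. Embryos lacked chorion (pronase, 4 hpf) and were exposed statically from 6 hpf at 28C; dead larvae not scored.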

Assay [9] in a line: Tanguay_ZF_120hpf_PFIN_legacy: (Legacy) Oregon State University Tanguay Lab 120 Hour Post-fertilization zebrafish Assay for Pectoral Fin Malformation (AID 2283648).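 Also: each larva judged yes or no for fin defect by brightfield with dead larvae skipped.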 The method, boiled down: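 Binary pectoral fin malformation call at 120 hpf by brightfield microscopy; 5D wild-type zebrafish, chorion removed at 4 hpf, one embryo per well from 6 hpf, static exposure at 28C; DMSO (0.64% final) as baseline.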

Assay [10] is described as follows: Tanguay_ZF_120hpf_CFIN_legacy: (Legacy) Oregon State University Tanguay Lab 120 Hour Post-fertilization zebrafish Assay for Caudal Fin Malformation (AID 2283649). In a few lines: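 Binary presence or absence of caudal fin malformation at 120 hpf, read by brightfield microscopy, with DMSO as baseline. Larvae came from 5D wild-type embryos exposed statically from 6 hpf at 28C after pronase dechorionation.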

The nature of assay [11]: Tanguay_ZF_120hpf_PIG_legacy: (Legacy) Oregon State University Tanguay Lab 120 Hour Post-fertilization zebrafish Assay for Pigmentation Malformation (AID 2283650).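 Also: dechorionated Tropical 5D zebrafish embryos exposed singly from 6 to 120 hpf.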 The method, boiled down:
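Brightfield scoring of pigmentation malformation at 120 hpf, recorded as binary present/absent per larva. Exposure: dechorionated 5D wild-type embryos, one per well, static from 6 hpf at 28C, final DMSO 0.64% (vol/vol). Dead embryos not scored.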

Assay [12] in a line: Tanguay_ZF_120hpf_SWIM_legacy: (Legacy) Oregon State University Tanguay Lab 120 Hour Post-fertilization zebrafish Assay for Swim Bladder Malformation (AID 2283654).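 Also: swim bladder malformation in each larva scored yes or no under brightfield.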 The method, boiled down:
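Tropical 5D embryos dechorionated at 4 hpf; 1 embryo/well from 6 hpf; static, sealed, dark exposure at 28C until 120 hpf; final DMSO 0.64%; 5uM trimethyltin chloride positive control; swim bladder defect recorded yes/no; dead embryos not scored.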

The nature of assay [13]: Tanguay_ZF_120hpf_TRUN_legacy: (Legacy) Oregon State University Tanguay Lab 120 Hour Post-fertilization zebrafish Assay for Truncated Body (AID 2283655). In a few lines: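 Truncated body is recorded as a binary endpoint at 120 hpf by brightfield imaging of wild-type 5D larvae. Exposure runs statically from 6 hpf at 28C with 0.64% DMSO; embryos dying earlier are not scored.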

Assay [14] in a line: Tanguay_ZF_120hpf_EYE_legacy: (Legacy) Oregon State University Tanguay Lab 120 Hour Post-fertilization zebrafish Assay for Eye Malformation (AID 2283636). In a few lines: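 5D wild-type embryos, pronase-dechorionated at 4 hpf; static exposure 6–120 hpf, 28C, dark; DMSO 0.64% final; 5uM trimethyltin chloride positive control. Binary eye-defect scoring at 120 hpf; dead embryos not scored.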

A short description of assay [15]: Tanguay_ZF_120hpf_CIRC_legacy: (Legacy) Oregon State University Tanguay Lab 120 Hour Post-fertilization zebrafish Assay for Circulatory Malformation (AID 2283651). The method, boiled down:
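Binary circulatory-malformation call at 120 hpf via brightfield imaging, relative to DMSO controls. Embryos (5D strain, chorion removed) received static, light-shielded exposure at 28C.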

Assay [16] is described as follows: Tanguay_ZF_120hpf_NC_legacy: (Legacy) Oregon State University Tanguay Lab 120 Hour Post-fertilization zebrafish Assay for Notochord and Tail Malformation (AID 2283656). The method, boiled down: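 Binary notochord-distortion calls, made by brightfield inspection, form the read-out; activity is fitted in the positive direction against DMSO. Exposure ran statically from 6 to 120 hpf at 28C with 0.64% DMSO.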

Read-out in assay [17]: kallikrein-3 (KLK3), KLK3 (gene 354)
Briefly: LTEA_HepaRG_KLK3: Life Technologies and Expression Analysis (LTEA) Assay for kallikrein-3 (KLK3) using HepaRG (AID 2283652; active = hit-call score of the fitted dose curve at least 0.9, where 1 is the maximum; inactive = score below 0.9). The settings on record: mRNA level, 48 h; actives raise or lower the signal. In a few lines: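 KLK3 transcript levels were measured by TaqMan qRT-PCR with normalisation to three housekeeping genes. HepaRG cultures received chemicals for 48 h at up to 100 uM (half-log, 8 points, 0.5% DMSO vehicle), fitted in both directions against DMSO.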

Read-out in assay [18]: solute carrier (SLC22A6), SLC22A6 (gene 9356)
As to the kind of experiment: LTEA_HepaRG_SLC22A6: Life Technologies and Expression Analysis (LTEA) Assay for solute carrier (SLC22A6) using HepaRG (AID 2283653; active = hit-call score of the fitted dose curve at least 0.9, where 1 is the maximum; inactive = score below 0.9). The settings on record: mRNA level, 48 h; actives raise or lower the signal. In a few lines: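 Read-out is SLC22A6 transcript level by qRT-PCR, normalised to three housekeeping genes and fitted for gain or loss relative to 0.5% DMSO vehicle. Human HepaRG cells received chemicals at up to 100 uM for 48 h.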

Read-out in assay [19]: solute carrier (SLC10A1), SLC10A1 (gene 6554)
As to the kind of experiment: LTEA_HepaRG_SLC10A1: Life Technologies and Expression Analysis (LTEA) Assay for solute carrier (SLC10A1) using HepaRG (AID 2283657; active = hit-call score of the fitted dose curve at least 0.9, where 1 is the maximum; inactive = score below 0.9). The settings on record: mRNA level, 48 h; actives raise or lower the signal. The method, boiled down:
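HepaRG, 48 h exposure, 8-pt half-log curve from 100 uM in 0.5% DMSO, duplicates. Read-out: TaqMan qRT-PCR of SLC10A1 mRNA, normalized to three housekeeping genes. Gain/loss fit vs DMSO baseline.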

Read-out in assay [20]: matrix metalloproteinase-1 (MMP1), MMP1 (gene 4312)
As to the kind of experiment: LTEA_HepaRG_MMP1: Life Technologies and Expression Analysis (LTEA) Assay for matrix metalloproteinase-1 (MMP1) using HepaRG (AID 2283658; active = hit-call score of the fitted dose curve at least 0.9, where 1 is the maximum; inactive = score below 0.9). The settings on record: mRNA level, 48 h; actives raise or lower the signal. In a few lines:
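HepaRG, ~100,000 cells/well, 48 h pre-culture; serum-free induction medium; test chemical 8 conc (max 100 uM, half-log), duplicate, 48 h; 0.5% DMSO; qRT-PCR MMP1, housekeeping-normalized; gain/loss fit vs DMSO.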

Our source for the outcome and AC50 values is PubChem BioAssay (EPA / NIEHS).

For orientation: AC50 means the concentration at which the activity in the assay is half-maximal.

Records with an inconclusive call do not appear. Calls of active or inactive are those of the source. The calls were made as follows, unless noted: active = hit-call score of the fitted dose curve at least 0.9, where 1 is the maximum; inconclusive = response in the unintended direction; inactive = score below 0.9.

Regarding `CN(C)NC(=O)CCC(=O)O`, the molecule was called inactive in [1], in assay [2], in [3], in assay [4], in assay [5] and in assay [6]. Also, the call in assay [7], in [8], in [9], in [10], in assay [11] and in assay [12] was inactive. Also, the molecule was classed as inactive in assay [13].
As to `O=C(O)c1cc(Oc2ccc(C(F)(F)F)cc2Cl)ccc1[N+](=O)[O-]`, the molecule was called inactive in assay [1], in assay [2], in assay [14], in assay [3], in assay [4] and in [5]. For the same molecule, the call in assay [6], in assay [7], in [9], in assay [10], in assay [11] and in assay [15] was inactive. Moreover, the outcome in assay [13] and in assay [16] was inactive.
Turning to `C[N+]1(C)CCCCC1`, the molecule was called inactive in assay [1], in assay [2], in assay [14], in assay [3], in assay [4] and in assay [5]. Moreover, the molecule was called inactive in assay [6], in assay [7], in assay [9], in assay [10], in assay [11] and in [15]. Also, the molecule was called inactive in assay [13] and in [16].
On to `CCC(CC)Nc1c([N+](=O)[O-])cc(C)c(C)c1[N+](=O)[O-]`, for which the outcome in assay [1], in [2], in assay [14], in [3], in assay [4] and in assay [5] was inactive. The molecule was classed as inactive in assay [6], in [7], in assay [9], in [10], in assay [11] and in [15]. For the same molecule, in [13], the call was inactive.
Regarding `COP(=O)(OC)SCn1c(=O)oc2cc(Cl)cnc21`, the AC50 in [1] is 44 µM (active); in [14] it was 15.3 µM (active); in assay [3], 47.5 µM (active); in [4], 15.9 µM (active); in assay [6], 11.2 µM (active). Further, the molecule was classed as inactive in [2], in [5], in assay [7], in [9], in assay [10] and in [11]. The molecule was called inactive in [15], in assay [12] and in assay [13].
Take `CNC(=O)ON=C(SC)C(=O)N(C)C`: the result in assay [1], in assay [2], in assay [3], in assay [4], in assay [5] and in [6] was inactive. The call in assay [7], in assay [8], in assay [9], in assay [10], in assay [11] and in assay [12] was inactive. Also, the result in assay [13] was inactive.
Turning to `CCC(=O)Nc1ccc(Cl)c(Cl)c1`, the molecule was called inactive in assay [1], in [2], in assay [3], in assay [4], in [5] and in assay [6]. In addition, the molecule was classed as inactive in [7], in assay [8], in assay [9], in assay [10], in assay [11] and in [15]. In addition, the result in [13] was inactive.
For `CCOP(=S)(Oc1cnc(C(C)(C)C)nc1)OC(C)C` (stereo not given), the molecule was called inactive in [1], in assay [2], in assay [14], in assay [3], in assay [4] and in assay [5]. The molecule was classed as inactive in [6], in assay [7], in [9], in assay [11], in [15] and in assay [17]. Further, the call in [18], in [13] and in [20] was inactive. In [19], the AC50 was 16.5 µM (active).
